Screening data: PubChem BioAssay, National Center for Advancing Translational Sciences (NCATS)
Pf growth 48h: Primary qHTS for delayed death inhibitors of the malarial parasite plastid, 48 hour incubation | P. falciparum luciferase growth in erythrocytes, 48 h | 310,000 tested, 5.9% active | Potency, µM (titrated, usually from 28.7 µM), for the others: top-dose activity change, negative = inhibition, actives largely listed as inhibitors
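Compounds are pin-transferred into medium, infected erythrocytes (2% hematocrit, 0.1% parasitemia final) are added, and plates sit one parasite generation at 37 C in 5% CO2. Detection reagent is then added and luminescence measured.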
Vaccinia mCherry: qHTS for Stage-Specific Inhibitors of Vaccinia Orthopoxvirus: mCherry Reporter Primary qHTS. Vaccinia virus mCherry reporter infection, fluorescence. Potency, µM (series often up to 36.5 µM), without a hit: at the highest dose activity change, negative = inhibition, usual class: inhibitors. 310,000 tested, 0.63% active. AID 720579, 2013; calls by dose curve; tested in A549 cells; further: nearly all actives have a fitted effect of over 35% in size
AMA1-RON2 inh: qHTS for Inhibitors of AMA1-RON; Towards Development of Antimalarial Drug Lead: Primary Screen. AlphaScreen AMA1-biotinylated RON2 peptide binding. AID 720542, 2013. Potency, µM (highest dose often 58.2 µM), for inactives: at the highest dose activity change, negative = inhibition, actives largely listed as inhibitors. 360,000 tested, 0.2% active. Plasmodium falciparum AMA1 (3D7) - RON2 peptide interaction;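 further: 0% = vehicle wells and -100% = peptide control; nearly all actives have a fitted effect of over 45% in size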
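AMA1 (3D7) with his tag at 25 nM final met compounds first, then biotinylated RON2 peptide at 25 nM; detection used donor plus acceptor beads, 10 µg/mL apiece, read by AlphaScreen after 30 min at room temperature.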
Pf growth 96h: Primary qHTS for delayed death inhibitors of the malarial parasite plastid, 96 hour incubation; P. falciparum luciferase reporter growth, 96 h; Potency, µM (titrated, usually from 28.7 µM), without a hit: at the highest dose activity change, negative = inhibition, hits mostly inhibitors; 320,000 tested, 6.9% active; AID 504834, 2011
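Parasite growth measured via integrated firefly luciferase reporter in P. falciparum. Infected erythrocytes at 2% hematocrit, 0.05% parasitemia final were treated 96 hours at 37 C under 5% CO2, and luminescence was read.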
VACV Venus inh: qHTS for Stage-Specific Inhibitors of Vaccinia Orthopoxvirus: Venus Reporter Primary qHTS | Vaccinia virus Venus reporter expression, fluorescence | Potency, µM (top dose mostly 36.5 µM), inactives show top-dose activity change, negative = inhibition, usual class: inhibitors | 330,000 tested, 0.46% active; calls by dose curve; tested in A549 cells; further: nearly all actives have a fitted effect of over 30% in size
Active calls of the source: *; i = inactive; ? = inconclusive; nt = no result given; + = active, no number; [ ] = another dose, or the depositor's remark. Compounds with a hit are over-represented: about 8.7% of the library has one in this group of screens. Unless noted, the call rests on the fitted dose curve; in most records, active means well fitted curve in the direction sought with a large enough effect; inconclusive means small, poorly fitted or top-dose-only effect, or another doubt; inactive means no such curve, though single readings can be large; an effect the other way counts as inactive or inconclusive. Unless noted, on the % scale 0 is the no-effect control and ±100 the full control effect; potency means the concentration at half of the fitted maximal effect.

SMILES	Pf growth 48h	Vaccinia mCherry	AMA1-RON2 inh	Pf growth 96h	VACV Venus inh
O=[N+]([O-])c1cccc(-c2cc(-c3cc(Br)ccc3O)[nH]n2)c1	4.7µM*	?	129%	8.3µM*	?
CCCCOc1ccc(C(=O)N/C(=C\c2cccc([N+](=O)[O-])c2)C(=O)OC(C)C)cc1	0.59µM*	nt	-3%	0.47µM*	-2%
Cc1nc2c(c(=O)n1CCC(C)C)c1nc3ccccc3nc1n2CC1CCCO1 (stereo not given)	?	i	0%	4%	-1%
CC(=O)NC1CCCC1C#N (stereo not given)	nt	38%	nt	nt	2%
CCn1cc(C(=O)NCCc2ccccc2)c(=O)c2cc(S(=O)(=O)N(C)C)ccc21	?	i	-9%	13µM*	-16%
COc1ccc(Nc2cc(C)nc(NCc3ccccc3)n2)cc1	0.47µM*	-7%[7.34 µM]	?	1.7µM*	-9%[7.34 µM]
CCN1CCN(Cc2ccc(NC(=O)c3ccc(C)c(NC(=O)c4cc(-c5ccc(Br)cc5)n[nH]4)c3)cc2C(F)(F)F)CC1	1µM*	-26%	0%	1.9µM*	10µM*
C=CC(=O)Nc1ccc(Nc2nc(NC3CCC(N(C)C)CC3)nc3c2ncn3C(C)C)cc1 (stereo not given)	nt	?	-17%	nt	1.1µM*
CCN(C(=O)CN1C(=O)NC(c2ccccc2)(c2ccc(C)c(C)c2)C1=O)C1CCS(=O)(=O)C1 (stereo not given)	?	nt	-9%	13µM*	nt
Cc1ccc(N2C(=O)CSCC2=O)cc1	-6%	nt	6%	nt	-15%
CC1CC(C)(C)NCc2ccccc21 (stereo not given)	0%	nt	5%	9.3µM*	-24%
COc1ccc(F)c(CN2CCC(N3CCC(C(=O)N4CCOCC4)CC3)CC2)c1	3%	i	-10%	22%	1%
Cc1oc2ncn(C)c(=O)c2c1C(=O)NCCCN(Cc1ccccc1)C(C)C	nt	-14%	nt	nt	-4%
O=C(Nc1ccc(N2CCOCC2)c(Cl)c1)c1ccc([N+](=O)[O-])o1	10µM*	?	-9%	14%	?
CN(C)/C=C/C(=O)/C=C/c1cn(-c2ncc(C(F)(F)F)cc2Cl)c2ccccc12	13µM*	nt	18%	?	?
COc1cc(C(=O)OCc2cc(=O)n3nc(C(C)C)sc3n2)cc(OC)c1OC	nt	9%	nt	nt	3%
COC(=O)c1ccc(CN2C[C@H](Sc3ccccn3)C[C@H]2C(=O)N(C)C)cc1	nt	-2%	nt	nt	7%
CCOC(=O)c1c(C)oc2nc(C)nc(Nc3cc(C)cc(C)c3)c12	nt	i	nt	nt	-9%
COc1ccccc1CN(C)CC(=O)Nc1cccc(S(=O)(=O)N2CCCC2)c1	nt	-28%	7%	nt	-17%
CCOC(=O)CSc1nnc(-c2ccc(S(=O)(=O)N3CCOCC3)cc2)n1-c1ccccc1	7.4µM*	nt	5%	nt	nt
CNC(=O)c1ccsc1NC(=O)c1ccc(S(=O)(=O)N2CCCc3ccccc32)cc1	12µM*	?	-3%	9.3µM*	?
C=CCn1cc(/C=C/c2cc[n+](C)cc2)c2ccccc21	?	nt	-7%	i	nt
CCOC(=O)c1ccc(N=c2scc(C)n2CC)cc1	197%	i	?	293%	12%
CC(C(=O)Nc1ccncc1)(c1ccccc1)c1ccccc1	?	nt	4%	10µM*	nt
CCOC(=O)c1ccc(NC(=O)NCc2ccccc2OC)cc1	?	-14%	-21%	13µM*	-8%
SMILES	Pf growth 48h	Vaccinia mCherry	AMA1-RON2 inh	Pf growth 96h	VACV Venus inh
CC(C)c1ccccc1OCC(=O)Nc1cc(S(=O)(=O)N2CCOCC2)ccc1N1CCCC1	5.2µM*	-25%	-26%	?	-14%
Cc1ccc(NS(=O)(=O)c2c(C)[nH]c(=O)[nH]c2=O)c(C)c1	8%	-6%	-10%	27%	-9%
CC(C)C(=O)N1CCN(c2ccc(NC(=O)c3ccc([N+](=O)[O-])o3)cc2Cl)CC1	8%	?	1%	?	?
COc1ccc(-c2cc3nc(C)c(CCC(=O)Nc4cccc(C(F)(F)F)c4)c(C)n3n2)c(OC)c1	nt	0%	nt	nt	-3%
Cc1nc(N2CCN(c3ccccn3)CC2)c2c(C)c(C(=O)Nc3ccc(Br)cc3C)sc2n1	2.9µM*	nt	13%	-28%	nt
COc1cc(-c2ccc(Nc3ccccc3C(=O)O)c(OC)c2)ccc1Nc1ccccc1C(=O)O	?	i	18µM*	?	-1%
CC(C)Cc1ccc(/C=C/C(=O)NC2CC2)cc1	?	-14%	8%	2.1µM*	-12%
Cc1ccnc2ccc(F)cc12	nt	-9%	nt	nt	-9%
COc1ccccc1NC(=O)C1=C(C)Nc2nc(CCCO)nn2C1c1cccc(O)c1 (stereo not given)	nt	-8%	nt	nt	-13%
O=C(NCCN1CCN(C(=O)Nc2ccccc2)CC1)Nc1ccccc1	nt	7%	-2%	5.2µM*	-5%
COc1ccc(NC(=O)CSc2nc(SC)ns2)cc1	118%	11µM*	7%	2%	?
COc1cccc(OCCCCn2c(-c3ccc(Cl)cc3)nc3ccccc3c2=O)c1	nt	-11%	nt	nt	-2%
O=S(=O)(Nc1cccc(F)c1)c1ccc2[nH]c3c(c2c1)CCCCC3	nt	-12%	nt	nt	-8%
COCCCNC(=O)CSC1=Nc2ccccc2C2=NC(Cc3c[nH]c4ccccc34)C(=O)N12 (stereo not given)	5%	-14%	-7%	5.2µM*	-10%
CCc1ccccc1NC(=O)C1CCN(S(=O)(=O)c2cn(C)cn2)CC1	nt	-10%	nt	nt	-6%
COC(=O)c1cc(OC)c(OC)cc1NC(=S)Nc1cccc(Cl)c1	3%	-17%	28%	13µM*	-5%
N#CCSc1nnc(C2CCCCC2)n1Cc1ccccc1	-15%	nt	3%	3.3µM*	nt
NCCc1c(-c2ccccc2)n(-c2ccccc2)c2ccccc12	15µM*	?	?	?	?
COC(=O)[C@@]12CCCCN1[C@H](c1ccc(SC3CCCCC3)c(OC)c1)[C@@H]1C(=O)N(C)C(=O)[C@@H]12	8.3µM*	-7%	-14%	8.3µM*	-21%
Cc1ccc(C(=O)O)cc1Nc1nc2ccccc2n2nnnc12	nt	-11%	nt	nt	4%
Cc1sc(NC(=O)CCl)c(C(=O)c2ccccc2)c1C	13µM*	nt	-10%	92%	nt
CC1=C(C(=O)Nc2cccnc2)C(c2ccccc2)n2nc(SCc3ccccc3F)nc2N1 (stereo not given)	nt	i	nt	nt	-7%
CO/N=C(/C(=O)N[C@@H]1C(=O)N2C(C(=O)O)=C(C[n+]3ccc(N)n3CCO)CS[C@H]12)c1csc(N)n1	-6%	nt	nt	11µM*	nt
